Screening data (PubChem)
Only some compounds are listed: those with a hit (about 3.4% of all), similar ones and a draw of the others.
MITF inh = human MITF inhibition, primary screen | O75030 | AlphaScreen MITF homodimerization, bead proximity signal | inhibition, % at 2.6 µM | 0.91% of 650,000 active; in the data active = inhibition above about 50%;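 note: 0% = vehicle wells with protein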
Target sequence (O75030 whole entry, looked up): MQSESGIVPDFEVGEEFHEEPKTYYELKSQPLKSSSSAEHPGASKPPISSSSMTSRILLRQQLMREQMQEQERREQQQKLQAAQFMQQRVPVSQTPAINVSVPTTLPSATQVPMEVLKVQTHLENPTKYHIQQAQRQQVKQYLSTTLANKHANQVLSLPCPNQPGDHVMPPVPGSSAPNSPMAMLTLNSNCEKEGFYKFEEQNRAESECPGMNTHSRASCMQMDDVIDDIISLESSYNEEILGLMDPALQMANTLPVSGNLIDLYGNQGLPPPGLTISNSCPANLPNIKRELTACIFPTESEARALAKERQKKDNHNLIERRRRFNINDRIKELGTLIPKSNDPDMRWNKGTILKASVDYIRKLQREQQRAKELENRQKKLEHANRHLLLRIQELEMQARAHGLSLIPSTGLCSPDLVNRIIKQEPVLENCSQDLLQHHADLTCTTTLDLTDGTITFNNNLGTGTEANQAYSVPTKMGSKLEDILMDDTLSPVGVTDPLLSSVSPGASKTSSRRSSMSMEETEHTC
TEAD-YAP block = TEAD-YAP interaction inhibition; HEK-TIYL cells, TEAD-Gal4/YAP UAS-luciferase luminescence; inhibition, % at 9.12 µM; 1.4% of 640,000 active; AID 1259422; in the data active = inhibition above about 32%;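 note: 0% = median of test compound wells and 100% = reference inhibitor wells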
GPR151 ag = activators of human GPR151. Q8TDV0. PathHunter beta-arrestin GPR151 cells, luminescence. activation, % at 11.2 µM. 1% of 650,000 active; in the data active = activation above about 4.9%;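 note: 0% = median of compound wells and 100% = cells with positive control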
FBW7 activator = activators of human E3 ligase FBW7. normalized activity (activation), % at 26.1 µM. AlphaScreen FBW7–phospho-cyclin E peptide binding, activator screen. 0.13% of 650,000 active; in the data active = normalized activity above about 1.9%;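 note: purified mutant Fbw7 with reduced substrate affinity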
GPR151 confirm = human GPR151 activation, confirmation screen; shares compounds with GPR151 ag; GPR151 PathHunter beta-arrestin cells, luminescence, 90 min; % of EA-reagent control over plate median; activation, % at 11.2 µM; 6,700 tested, under 10 active;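 active = mean percent activation across replicates above the confirmation screen cutoff of 4.91%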
GPR119 ag = GPR119 activation, counter-screen for GPR151 activators | GPR119 PathHunter beta-arrestin cells, luminescence, 90 min; 0 = compound-well median, 100 = enzyme-acceptor control | 0.3% of 6,700 active | shares compounds with GPR151 ag | activation, % at 11.2 µM | AID 1508611;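 active = mean percent activation in the counterscreen above 29.09%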;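 note: counterscreen on off-target GPR119 to flag nonselective hits from the GPR151 activator screen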
An asterisk follows results filed as active; . = not tested or not shown; ! = not active in a repeat.

SMILES | MITF inh | TEAD-YAP block | GPR151 ag | FBW7 activator | GPR151 confirm | GPR119 ag
Cc1cc(C)[n+](-c2ccccc2)c2[nH]c(=O)[nH]c(=O)c12 | 8 | -5 | 2 | 1 | . | .
CN1CC=C(c2noc(CCC(=O)Nc3ccccc3Cl)n2)CC1 | 12 | -8 | -1 | 1 | . | .
CCOC(=O)C1=C(C)OC(N)=C(C#N)C12C(=O)N1c3c(cc(CC)cc32)C(C)CC1(C)C (stereo not drawn) | 11 | 4 | 9.0* | 0 | 0 | -8
CCC(C)N1CCN(C(=O)COc2ccccc2)CC1 (stereo not drawn) | 43 | -4 | 0 | 0 | . | .
CCOc1ccccc1N1CCN(Cc2cccnc2)CC1 | 40 | 5 | 5.5* | 0 | 0 | 11
N=C1Cc2ccccc2CN1c1ccc(Br)cc1 | -2 | -3 | 1 | 0 | . | .
CCN(CC)c1ccc(/C=C\[N+](=O)[O-])c(C)c1 | -10 | 7 | 6.7* | 0 | 1 | 18
CCOC(=O)C1=C(N)Oc2n[nH]c(-c3ccccc3)c2C12C(=O)Nc1ccccc12 (stereo not drawn) | 15 | -4 | 0 | 0 | . | .
CC(C)(C)n1cc(C(=O)c2ccccc2O)cn1 | 9 | -35 | 1 | 0 | . | .
N/C(=N\[N+](=O)[O-])NNC(=O)c1ccccc1 | 12 | 11 | 0 | 1 | . | .
CCN1CCN(Cc2ccc([N+](=O)[O-])cc2)CC1 | -5 | 10 | 10* | 0 | -1 | 12
CCCCOC(=O)c1ccccc1C(=O)OCCCC | -15 | 0 | 5.9*! | 0 | 1 | 2
O=c1oc2ccccc2c(O)c1C(c1ccc2c(c1)OCO2)c1c(O)c2ccccc2oc1=O | -10 | -7 | 15* | 0 | 0 | 4
O=c1c2ccccc2nc(/C=C/c2ccc3c(c2)OCO3)n1-c1ccccc1O | 11 | -6 | 8.9* | 0 | 0 | -5
O=c1oc2ccccc2c(O)c1C(c1cc([N+](=O)[O-])ccc1Cl)c1c(O)c2ccccc2oc1=O | -3 | -7 | 1 | 0 | . | .
CN1CCN(Cc2ccccc2Br)CC1 | 50 | 0 | 5.1* | 0 | 0 | 3
CCOc1ccc(NC(=O)CN2C(=O)C(C)N=C(c3ccccc3)c3ccccc32)cc1 (stereo not drawn) | -1 | 8 | 1 | 0 | . | .
C[N+]1(C)CCC(OC(=O)C(c2ccccc2)c2ccccc2)CC1 | -9 | 3 | -1 | 0 | . | .
CC[n+]1c(/C=C/C=C2\N(C)c3ccccc3C2(C)C)n(-c2ccccc2)c2cc(Cl)ccc21 | -24 | 90* | 8.3* | 0 | 3 | 20
COc1ccc2c3c([nH]c2c1)C(C)=NCC3 | 27 | 24 | 0 | 0 | . | .
CCCCCCOc1ccc(CN2CCN(CCO)CC2)cc1 | 6 | -44 | 5.9* | 0 | 1 | 9
Cc1nc(C)n(-c2ccc(Nc3cc(-c4cn[nH]c4)ccn3)cc2)n1 (tested in a mixture with another compound) | 9 | -1 | 0 | 0 | . | .
N#Cc1c(Cl)c(Cl)nc(N2CCCNCC2)c1Cl | -5 | 0 | 6.1* | 0 | 1 | 13
CN1CCN(P2(=S)C3=C(CCC3)C3=C(CCC3)N2c2ccccc2)CC1 (stereo not drawn) | 6 | 2 | 0 | 0 | . | .
CCN(CC)C(C)C(=O)c1ccccc1 (stereo not drawn) | -6 | -3 | 0 | 0 | . | .
SMILES | MITF inh | TEAD-YAP block | GPR151 ag | FBW7 activator | GPR151 confirm | GPR119 ag
COc1ccc(F)cc1C(=O)C1CCCN(CCO)C1 (stereo not drawn) | -5 | -4 | 8.3* | 0 | 0 | -12
CN1CCN(/N=C/c2c[nH]c3ccc(Br)cc23)CC1 | -3 | 4 | 1 | 0 | . | .
COC(=O)C1C2c3ccccc3OC1(C)N=c1s/c(=C3/C(=O)Nc4ccccc43)c(=O)n12 (stereo not drawn) | 22 | 3 | -3 | 0 | . | .
COc1ccc(/C=C/c2nc3ccccc3c(=O)n2-c2ccc(Br)c(C)c2)cc1O | -4 | 11 | 1 | 0 | . | .
COc1cc(CNCCc2ccc(Cl)cc2)cc(OC)c1OC | 11 | 6 | 1 | 0 | . | .
CC(=O)c1ccc(-c2ccc(C=C3C(=O)NC(=S)NC3=O)o2)cc1 | 28 | -12 | 0 | 0 | . | .
COc1cccc(CNC(=O)c2cn(Cc3ccccc3)c3cc(-c4cn[nH]c4)ccc23)c1 | -3 | 0 | 2 | 0 | . | .
O=C(c1ccccc1)c1cc(Br)ccc1NC(=O)c1cc2ccccc2oc1=O | -11 | 12 | 1 | 0 | . | .
COc1cccc(CN2CCN(C)CC2)c1OC | 12 | 4 | 2 | 0 | . | .
Cc1ccc(C2=NC3(CCNCC3)NC2=O)cc1 | 2 | -3 | -1 | 0 | . | .
C[C@H](N)[C@H](O)c1ccc(O)c(O)c1 | 84* | -2 | 5.7*! | 0 | 1 | 5
CCC(COC(=O)NC)NC(=O)Oc1ccccc1 (stereo not drawn) | -1 | -1 | 5.8* | 0 | 0 | 1
N=C1c2ccccc2CN1c1ccc(F)c(Cl)c1 | 19 | -17 | -2 | 0 | . | .
CC(C)P(=O)(Nc1ccccc1)C(C)C | 1 | 4 | 8.0* | 0 | 0 | 7
Cc1nc(SCc2ccccc2)[nH]c(=O)c1CC(=O)N1CCN(Cc2ccccc2)CC1 | 6 | -1 | 6.2* | 0 | 0 | -7
